The record followed here is PubChem BioAssay (NCI).

The panel holds about 83,000 compounds, 20% with a hit somewhere; the sample as a whole holds those more often.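 A percent growth of 40 corresponds to 60% growth inhibition; 0 means no net growth; -100 means all cells died. Active threshold: below 10.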 Activity calls are given as the source filed them.

For the assay, the system named is MDA-MB-468 breast. The assay is described as follows: NCI-60 one-dose screen, 48 h (100 = growth as untreated, 0 = no growth, -100 = all killed). The following applies: 10 µM unless noted.
On to `O=S(=O)(NCCNc1nccc(-c2c(-c3cccc(O)c3)nc3occn23)n1)c1ccc(Br)cc1`, for which the growth was 26.6% (inactive).
For the compound `CCCCCCn1c(-c2ccc(C(=O)O/N=C(\N)c3ccc(OC)cc3)cc2)nc(-c2ccccc2)c1-c1ccccc1`, the growth was -6.91% (active).
Take `C/C(=C\CCc1ccoc1)CC/C=C(\C)CCCN1CCOCC1`: the growth is 5.68% (active).
In the case of `COc1ccc(CNCCCN2C(=O)c3ccc4c5c(ccc(c35)C2=O)C(=O)N(CCCNCc2ccc(OC)c(OC)c2OC)C4=O)c(OC)c1OC`, the growth is -94.8% (active).
In the case of `COc1ccc(-c2cc(-c3cc(OC)c(OC)c(OC)c3)c(C#N)c(=O)n2CCCCC(=O)NO)cc1`, the growth is 72.3% (inactive).
Under `CCN(CC)CCC(CNc1ccnc2cc(Cl)ccc12)c1ccc(O)cc1` (stereo not given) stands 81.1% (inactive).
In the case of `COc1ccc(C(=O)c2sc3nc(-c4ccccc4OC)ccc3c2N)cc1OC` it was 66.9% (inactive); in that of `C=C(C)[C@@H]1CC[C@]2(c3ncc(C)o3)CC[C@]3(C)[C@H](CC[C@@H]4[C@@](C)(CCC#N)[C@H](C(=C)C)CC[C@]43C)[C@@H]12`, -63% [100 µM] (active).
For `Cn1cc(-c2cnn3c(N)c(Br)c([C@@H]4CCCNC4)nc23)cn1`, the growth is 67.5% (inactive).
Regarding `N#CCCCCCn1c2ccccc2c2c3[nH]c(=O)[nH]c(=O)c3c3c4ccccc4n(CCCCCC#N)c3c21`, the growth is 69.7% (inactive).
Take `CNc1cc(C(=O)O)nc(NC)n1`: the growth is 95.5% (inactive).
Regarding `CN(C)CC1CCC(CN(C)C)C1=O` (stereo not given), the growth is 108% (inactive).
Under `N#CC(C#N)N=Nc1cc(Cl)ccc1Cl` stands 120% (inactive); under `N#C/C(=C\c1ccc(F)cc1)n1nc2cccc(F)c2n1`, 21.6% (inactive).
With `CN(C)c1ccc(Nc2cc(-c3cccc(OC(F)(F)F)c3)nc3ccc(N4CCCC4)cc23)cc1`, the growth is -48.1% (active).
As to `CN(C)c1ccc2c(c1)OC(N)=C(C#N)C2c1ccc2c(c1)CCO2` (stereo not given), the growth was 18.3% (inactive).
As for `CC(=O)OC[C@H]1OC(Sc2sc(C(=O)c3ccc(Br)cc3)c(N)c2-c2nc3ccccc3s2)[C@H](OC(C)=O)[C@@H](OC(C)=O)[C@H]1OC(C)=O` (stereo not given in full), the growth is 91.9% (inactive).
In the case of `O=C(O)c1cc(C(F)(F)F)cc(C(F)(F)F)c1` it was 109% (inactive); in that of `CN(C)CCCNC(=O)C(c1ccccc1)c1ccccc1`, 111% (inactive); in that of `COc1ccccc1/C=C/C(=O)c1nnn(-c2ccc(C(=O)O)cc2)c1C`, 74.5% (inactive).
Regarding `COc1cc2nc(Nc3cccc(C(=O)O)c3)nc(N)c2cc1OC`, the growth is 108% (inactive).
For the compound `CCN(CC)CCNC(=O)c1cn2ncnc(Oc3ccc(NC(=O)Nc4ccc(Cl)c(C(F)(F)F)c4)cc3)c2c1C`, the growth is -80.7% (active).
In the case of `O=C(Cc1ccc(/C=C/C(=O)c2nccs2)cc1)Nc1ccccc1` it was 91.7% (inactive); in that of `S=c1[nH]nc(Cn2c3ccccc3c3ccncc32)o1`, 115% (inactive); in that of `O=Cc1ccc([N+](=O)[O-])s1`, 103% (inactive).
Take `N#Cc1c(-c2ccc(Cl)cc2)nc(NN=Cc2cccc(Cl)c2)nc1N1CCOCC1`: the growth was 85.1% (inactive).
Consider `CC(C)c1cc(C(C)C)c(S(=O)(=O)Oc2ccc(NC(=O)c3ccc(Cl)cc3)cc2)c(C(C)C)c1`, for which the growth is 8.01% (active).
Take `O=C1CCNC1`: the growth is 107% (inactive).
In the case of `CC(C)NC(=O)OCc1c(COC(=O)NC(C)C)c(-c2ccc(Cl)cc2)n2c1CCC2` it was -8.97% (active); in that of `CCCOc1ccc(/C=N/Nc2cc(C)nc3ccc(Cl)cc23)cc1`, 8.78% (active).
Consider `O=C(O)c1ccc(-n2c(=O)n(-c3cccc(C(F)(F)F)c3)c(=O)c3cc(-c4ccc(F)cc4F)ccc32)cc1`, for which the growth was -4.52% (active).
With `C=C1C(=O)O[C@H]2[C@H]1CC/C(CNC(=O)/C=C/c1ccccc1F)=C\CC[C@@]1(C)O[C@@H]21`, the growth was -45.5% (active).
With `C/C(=N\Nc1nc(C)cs1)c1cc2ccccc2o1`, the growth is 82.6% (inactive).
Under `C=C(C)[C@@H]1CC[C@]2(C)[C@H](CC=C3[C@@H]4C[C@](C)(C(=O)N5CCN(C)CC5)CC[C@]4(C)CC[C@]32C)[C@@]1(C)CCC#N` stands 38.3% (inactive); under `CN(C)CCCCNc1ccc(NCCCCN(C)C)c2c1C(=O)c1c(O)ccc(O)c1C2=O`, 96.8% (inactive); under `CCCCCCCCCCC(C)Br` (stereo not given), 111% (inactive).
Under `O=C1NC2(Nc3ccccc31)C(=O)Nc1c(Cl)cc(Cl)cc12` (stereo not given) stands 112% (inactive); under `CCN(CC)c1ccc(/C=N/N=C(N)N)cc1`, 26% (inactive).
With `CCN(CC)CC(O)CNc1c2ccc([N+](=O)[O-])cc2nc2cc(OC)c(OC)cc12` (stereo not given), the growth is -44.5% (active).
With `O=C(N=Nc1c(O)[nH]c2ccccc12)Nc1ccccc1Cl`, the growth was 11.5% (inactive).
